# Assay outcomes: PubChem BioAssay, several laboratories
# This is a sample that favours compounds with a hit; in the whole collection about 1.8% have one here.
# MRP-1 activ = H69AR viability gain despite doxorubicin, primary screen, MRP-1 activator project, H69AR cells, CellTiter-Glo | actives 0.61% (n = 140,000) | viability rescue | viability increase, % at 10 µM;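 active means viability gain under doxorubicin at or above a set limit, the compound median plus 3 SD, cut at about 4.7% in these data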;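 further: MRP-1 overexpressing cells given doxorubicin 25 µM after compound pretreatment; 18-22 h compound pretreatment then 72 h with doxorubicin before readout; 0% = doxorubicin-only wells and 100% = vehicle-treated cells without doxorubicin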
# S1P2 ag = S1P2 receptor agonists, primary screen, cell-based; actives 0.46% (n = 97,000); AID 729, 2007; activation, % at 4.5 µM; S1P2-expressing cell line, agonist reporter read-out; in the data active means activation above about 16%;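 further: 0% = vehicle low control and 100% = maximal reference agonist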
# GALR2 antag = GALR2 antagonists in receptor-expressing cells, primary screen | Galanin receptor type 2 (Homo sapiens), O43603 | antagonist mode | inhibition, % at 4 µM | actives 0.39% (n = 140,000); in the data active means inhibition above about 27%;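 further: cells stimulated with galanin 1-16 at roughly its EC80; 0% = agonist challenge control and 100% = basal control without agonist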
# Target sequence (O43603 whole entry, looked up): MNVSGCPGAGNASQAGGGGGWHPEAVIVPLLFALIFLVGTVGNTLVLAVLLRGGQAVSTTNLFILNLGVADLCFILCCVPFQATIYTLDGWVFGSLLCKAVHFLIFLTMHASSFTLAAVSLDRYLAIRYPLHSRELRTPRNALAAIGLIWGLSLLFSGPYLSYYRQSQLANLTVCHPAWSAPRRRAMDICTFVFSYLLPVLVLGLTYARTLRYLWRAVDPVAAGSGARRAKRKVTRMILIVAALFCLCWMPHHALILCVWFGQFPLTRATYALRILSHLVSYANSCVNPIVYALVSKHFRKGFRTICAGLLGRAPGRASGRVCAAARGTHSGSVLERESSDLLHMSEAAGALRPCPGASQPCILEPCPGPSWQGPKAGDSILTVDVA
# GALR2 ag = GALR2 receptor agonists, primary screen, cell-based. Galanin receptor type 2 (Homo sapiens), O43603. GALR2-expressing cells, agonist activation read-out. activation, % (test concentration not listed). actives 0.48% (n = 140,000); in the data active means activation above about 5%, passing the limit was not always enough;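 further: 0% = vehicle buffer wells and 100% = reference agonist at full effect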
# S1P2 blocker = human S1P2 receptor antagonists, primary screen, cell-based. AID 736, 2007. cell-based S1P2 antagonist assay, inhibition at 5 uM. Sphingosine 1-phosphate receptor 2 (Homo sapiens), O95136. inhibition, % at 5 µM. actives 0.21% (n = 97,000); in the data active means inhibition above about 45%;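 further: CRE beta-lactamase reporter cells expressing human S1P2 stimulated with S1P; 0% = agonist at EC80 alone and 100% = agonist plus reference antagonist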
# MRP resist rev = reversal of MRP1-mediated doxorubicin resistance, primary screen, H69AR cells, doxorubicin co-treatment. H69AR cells + 2 uM doxorubicin, CellTiter-Glo, 72 h. differential viability (reversal), % at 10 µM. actives 0.04% (n = 85,000). AID 602, 2007;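 active means viability drop by adding the cancer drug above about 55%, with treated viability meeting a 40% cutoff, limit read from the data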;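 further: viability without doxorubicin minus viability with 2 µM doxorubicin for each compound; larger differential means the compound sensitizes cells more to doxorubicin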
# * hit, by the source's call; nt = no result given.
SMILES,MRP-1 activ,S1P2 ag,GALR2 antag,GALR2 ag,S1P2 blocker,MRP resist rev
CCOCCSc1nc2c(c(-c3cccs3)c1C#N)CC/C2=C/c1cccs1,1,nt,-3,5.1*,nt,nt
C=CCNC(=O)Nc1ccc2oc(C)nc2c1,-2,-6,-5,-3,22,18
Cn1c(=O)oc2cc(S(=O)(=O)NCC3CCCO3)ccc21 (stereo not drawn),nt,20*,14,1,6,0
CC(=O)Nc1ccc(NC(=O)Cn2cc3c(n2)CCC(C)C3)cc1 (stereo not drawn),-4,-3,-2,-1,-1,9
Cc1nnc(Sc2nc3c(c(=O)[nH]c(=O)n3C)n2CCCc2ccccc2)s1,0,27*,-5,-3,-31,7
O=C(O)CCN1C(=O)CC(N2C(=O)/C(=C/c3ccc(Cl)cc3)SC2=S)C1=O (stereo not drawn),8.0*,nt,5,-2,nt,nt
CC(=O)N1CCN=C1SCc1ccc(F)cc1,4,-2,5,-2,3,3
COCCn1c(C)cc(/C=C2/NC(=O)N(c3ccc(Cl)cc3)C2=O)c1C,-1,nt,-8,7.1*,nt,nt
COc1ccc(C(NC(=O)/C=C/c2ccco2)c2ccc(OC)cc2)cc1,-3,nt,15,-1,nt,nt
CCOC(=O)c1cc2ccc(OC)cc2oc1=O,-2,-8,-2,-1,18,-2
COc1ccccc1NC(=O)CN1CCC(n2nnc3cc(F)ccc32)CC1,1,8,3,-2,-5,-2
O=C(Oc1ccccc1N1C(=O)C2CCCCC2C1=O)c1ccccc1F (stereo not drawn),-4,nt,1,0,nt,nt
Cc1ccc2nc3c(cc(C#N)c(=O)n3-c3nccs3)c(=O)n2c1,-2,nt,-22,27*,nt,nt
O=C(N/N=C/c1cc(Br)ccc1O)c1ccccc1Cl,4,nt,2,0,nt,nt
CCCCCCNc1cc2n(c(=O)n1)CCc1cc(OC)c(OC)cc1-2,-2,30*,-10,-1,-48,7
O=C(c1cc2c(ccc3ccccc32)oc1=O)N1CCCC1,2,-3,-1,0,19,14
Nc1c(C(=O)NCc2ccccc2)nnn1Cc1ccccc1,0,-6,4,-4,1,6
COc1cc(C(=O)O)ccc1OCc1c(C)noc1C,0,-4,14,-1,-4,nt
COc1cc2c(cc1OC)-c1cc(NC3CCCCCCC3)nc(=O)n1CC2,-2,50*,-15,1,-6,nt
C=CCn1c(N)c(C(=O)OC(C)(C)C)c2nc3ccccc3nc21,-3,2,17,2,-28,-11
COc1ccccc1-c1nnc2sc(-c3ccc(N(C)C)cc3)nn12,-3,nt,29*,3,nt,nt
CCCn1c(C)cc(/C=C(\C#N)C(=O)OCC(=O)NC(=O)NCC)c1C,-3,1,-7,2,-10,14
CCn1c(=S)[nH]c2nc3c(cc2c1=O)CCCC3,-2,-5,15,-1,0,-7
O=C(NNC(=O)C1COc2ccccc2O1)c1ccccc1 (stereo not drawn),-2,-3,-7,-2,-8,nt
Cn1nnnc1SCC(=O)Nc1nc(-c2ccccc2)c(-c2ccccc2)o1,-4,-6,-7,-1,-9,60*
SMILES,MRP-1 activ,S1P2 ag,GALR2 antag,GALR2 ag,S1P2 blocker,MRP resist rev
O=C1C(Cc2cccc([N+](=O)[O-])c2)SC(=Nc2ccccc2)N1c1ccccc1 (stereo not drawn),6.4*,nt,6,-2,nt,nt
O=C(NCCc1ccccc1)C(=O)c1c(-c2ccccc2)cc2ccccn12,8.3*,nt,4,0,nt,nt
COc1ccc(NC(=O)Cn2nnc(C(=O)NCc3ccccc3OC)c2N)cc1Cl,-1,-7,7,1,47*,nt
Nc1nonc1C(=O)NCCNCc1ccccc1OCc1ccccc1F,-1,-2,6,-2,2,0
COc1ccccc1C(=O)Nc1nc(-c2ccc(S(=O)(=O)N3CCOCC3)cc2)cs1,1,-7,25,2,77*,-11
Cc1cc(C(=O)Nc2nnc(C(F)(F)F)s2)no1,5.5*,-2,7,-2,8,3
O=C(Cc1ccccc1)Nc1nc2ccccc2[nH]1,-1,-4,9,-1,16,16
CCN(CC)c1ccc(/C=C(\C#N)C(=O)c2ccc(Br)cc2)cc1,-2,nt,-6,0,nt,nt
N#Cc1nc(COc2ccc(F)cc2)oc1N1CCCC1,4.8*,-3,1,0,-8,-2
O=C(Nc1ccc(Br)cc1)c1ccc(F)c(S(=O)(=O)NCc2cccs2)c1,-2,nt,11,-1,nt,nt
Cc1nc(NCc2ccc3c(c2)OCO3)c2nnn(Cc3ccccc3)c2n1,-5,nt,-4,6.8*,nt,3
CCOC(=O)c1cc2c(ccn2C)n1CC(=O)N(Cc1ccccc1)c1ccc(F)cc1,-1,nt,0,-1,nt,nt
CCNc1sc(C(=O)c2cccs2)c(N)c1-c1nc2ccccc2s1,9.0*,-8,13,-1,23,36
COC(=O)C1=CN(CCCN2CCCC2=O)C=C(C(=O)OC)C1c1ccccc1C(F)(F)F,-3,20*,-4,20*,-11,39
Cc1ccc(C(=O)CCC(=O)Nc2ccc(Cl)c(S(=O)(=O)Nc3cccc(Cl)c3)c2)cc1,7.8*,nt,3,-2,nt,nt
CC(C)(C)c1ccc(C(=O)NNC(=O)c2cccc(Br)c2)cc1,-2,23*,-9,1,21,nt
OCCN(CCO)c1ncnc2c1sc1nc(N3CCOCC3)c3c(c12)CCCC3,-5,23*,2,1,-51,-7
CCN1C=C(C(=O)OC)C(c2cccc(C)c2)C(C(=O)OC)=C1,-3,13,6,14*,-9,6
COC(=O)c1cccc(NC(=O)c2cccc(OC)c2)c1,-1,-6,-13,-1,8,-9
O=C(CN1CCCCC1)Nc1cccc(Cl)c1Cl,-2,-1,-7,2,-24,8
COc1ccc(NC(=O)COC(=O)CNS(=O)(=O)c2ccc(C)cc2)c(OC)c1,0,nt,-3,0,nt,nt
O=C1N/C(=N\N=C\c2cccnc2)SC1Cc1ccc(SC(F)F)cc1 (stereo not drawn),2,31*,11,-1,-16,nt
CCCOc1ccccc1C1C(C(=O)OC)=CN(C(C)C)C=C1C(=O)OC,-3,32*,-12,29*,-16,19
